Measured values published in PubChem BioAssay (EPA / NIEHS).
Calls of active or inactive are those of the source. Rule for the calls: active = hit-call score of the fitted dose curve at least 0.9, where 1 is the maximum; inactive = score below 0.9.

Assays:
[1] = read-out: Vascular endothelial growth factor receptor 2 (Homo sapiens) (UniProt P35968); assay: BSK_4H_VEGFRII: BioMAP Diversity Plus: 4H Assay for Vascular endothelial growth factor receptor 2 (VEGFR2) Biomarker Activity (AID 2283031); details: primary human endothelial cells (HUVEC); actives raise or lower the signal
Summary of the method: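 Primary human umbilical vein endothelial cells in the BioMAP 4H system were dosed with test chemical, and 24 h later VEGFRII was measured by ELISA. Activity was fitted bidirectionally against DMSO as negative control and baseline.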

[2] = read-out: Human Leukocyte Antigen - DR isotype (HLADR), HLA-DRA (gene 3122); assay: BSK_BE3C_HLADR: BioMAP Diversity Plus: BE3C Assay for Human Leukocyte Antigen - DR isotype (HLADR) Biomarker Activity (AID 2283032); details: primary human bronchial epithelial cells; actives raise or lower the signal
Summary of the method: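 Signal came from an ELISA for HLA-DR in human bronchial epithelial primary cells harvested 24 h after treatment; gain- and loss-of-signal fitting used DMSO controls as reference.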

[3] = read-out: Vascular cell adhesion molecule 1 (VCAM1), VCAM1 (gene 7412); assay: BSK_4H_VCAM1: BioMAP Diversity Plus: 4H Assay for Vascular cell adhesion molecule 1 (VCAM1) Biomarker Activity (AID 2283033); details: primary human endothelial cells (HUVEC); actives raise or lower the signal
Summary of the method: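 Endpoint derived from bidirectional fitting against DMSO controls of VCAM-1 ELISA signal in umbilical vein endothelial cells sampled at 24 h following treatment.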

[4] = read-out: Interferon-gamma inducible Protein 10 (IP10), CXCL10 (gene 3627); assay: BSK_BE3C_IP10: BioMAP Diversity Plus: BE3C Assay for Interferon-gamma inducible Protein 10 (IP10) Biomarker Activity (AID 2283034); details: primary human bronchial epithelial cells; actives raise or lower the signal
Summary of the method: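 Using primary human bronchial epithelial cultures, the assay captures IP-10 by ELISA one day (24 h) after exposure. Parallel SRB staining of total protein flags overt cytotoxicity. Fits run bidirectionally relative to DMSO.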

[5] = read-out: Monokine induced gamma interferon (MIG), CXCL9 (gene 4283); assay: BSK_BE3C_MIG: BioMAP Diversity Plus: BE3C Assay for Monokine induced gamma interferon (MIG) Biomarker Activity (AID 2283035); details: primary human bronchial epithelial cells; actives raise or lower the signal
Summary of the method: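 MIG level was determined by ELISA after 24 h chemical treatment of primary human bronchial epithelial cells. Values were fitted bidirectionally with DMSO as the negative control and activity baseline.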

[6] = read-out: Transforming growth factor beta 1 (TGFb1), TGFB1 (gene 7040); assay: BSK_BE3C_TGFb1: BioMAP Diversity Plus: BE3C Assay for Transforming growth factor beta 1 (TGFb1) Biomarker Activity (AID 2283036); details: primary human bronchial epithelial cells; actives raise or lower the signal
Summary of the method: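 In this human primary bronchial epithelial system, an ELISA quantified TGF-b1 one day after dosing. Endpoint changes in either direction were fitted relative to DMSO.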

[7] = read-out: Plasminogen activator inhibitor-1 (PAI1), SERPINE1 (gene 5054); assay: BSK_BE3C_PAI1: BioMAP Diversity Plus: BE3C Assay for Plasminogen activator inhibitor-1 (PAI1) Biomarker Activity (AID 2283037); details: primary human bronchial epithelial cells; actives raise or lower the signal
Summary of the method: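 PAI-1 biomarker levels in treated human bronchial epithelial cells are determined by ELISA at 24 h. Both increases and decreases relative to DMSO are fitted.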

[8] = read-out: Urokinase-type plasminogen activator receptor (uPAR), PLAUR (gene 5329); assay: BSK_BE3C_uPAR: BioMAP Diversity Plus: BE3C Assay for Urokinase-type plasminogen activator receptor (uPAR) Biomarker Activity (AID 2283039); details: primary human bronchial epithelial cells; actives raise or lower the signal
Summary of the method: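 A uPAR ELISA serves as the readout, taken 24 h after treating primary human bronchial epithelial cells. Responses in either direction are fitted against DMSO, which defines baseline activity.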

[9] = read-out: Interleukin-6 (IL6), IL6 (gene 3569); assay: BSK_CASM3C_IL6: BioMAP Diversity Plus: CASM3C Assay for Interleukin-6 (IL6) Biomarker Activity for (AID 2283040); details: primary human coronary artery smooth muscle cells; actives raise or lower the signal
[10] = read-out: Tissue plasminogen activator (tPA), PLAT (gene 5327); assay: BSK_BE3C_tPA: BioMAP Diversity Plus: BE3C Assay for Tissue plasminogen activator (tPA) Biomarker Activity (AID 2283041); details: primary human bronchial epithelial cells; actives raise or lower the signal
Summary of the method: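 Bidirectional curve fitting relative to DMSO defined activity, with tPA detected by ELISA in chemically treated human bronchial epithelial primary cells at 24 hours.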

[11] = read-out: Interleukin-8 (IL8), CXCL8 (gene 3576); assay: BSK_CASM3C_IL8: BioMAP Diversity Plus: CASM3C Assay for Interleukin-8 (IL8) Biomarker Activity (AID 2283042); details: primary human coronary artery smooth muscle cells; actives raise or lower the signal;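 note: IL-8 protein level quantified by ELISA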
[12] = read-out: Human Leukocyte Antigen - DR isotype (HLADR), HLA-DRA (gene 3122); assay: BSK_CASM3C_HLADR: BioMAP Diversity Plus: CASM3C Assay for Human Leukocyte Antigen - DR isotype (HLADR) Biomarker Activity (AID 2283043); details: primary human coronary artery smooth muscle cells; actives raise or lower the signal;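 note: cell-surface HLA-DR protein level quantified by ELISA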
[13] = read-out: Macrophage colony-stimulating factor (MCSF), CSF1 (gene 1435); assay: BSK_CASM3C_MCSF: BioMAP Diversity Plus: CASM3C Assay for Macrophage colony-stimulating factor (MCSF) Biomarker Activity (AID 2283044); details: primary human coronary artery smooth muscle cells; actives raise or lower the signal;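 note: M-CSF protein amount quantified by ELISA after 24 h exposure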
[14] = read-out: Low-density lipoprotein receptor (LDLR), LDLR (gene 3949); assay: BSK_CASM3C_LDLR: BioMAP Diversity Plus: CASM3C Assay for Low-density lipoprotein receptor (LDLR) Biomarker Activity (AID 2283045); details: primary human coronary artery smooth muscle cells; actives raise or lower the signal;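 note: LDLR protein level on the cell surface quantified by ELISA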
[15] = read-out: Monocyte Chemoattractant Protein-1 (MCP1), CCL2 (gene 6347); assay: BSK_CASM3C_MCP1: BioMAP Diversity Plus: CASM3C Assay for Monocyte Chemoattractant Protein-1 (MCP1) Biomarker Activity (AID 2283046); details: primary human coronary artery smooth muscle cells; actives raise or lower the signal;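 note: MCP-1 level quantified by ELISA 24 h after dosing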
[16] = BSK_CASM3C_Proliferation: Cell Proliferation Assessment in the BioMAP Diversity Plus: CASM3C Assay (AID 2283047); details: primary human coronary artery smooth muscle cells;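 note: sulforhodamine B total protein stain as relative cell number at 560 nm; sub-confluent cells exposed 48 h before staining; fitted both ways against DMSO so gain or loss of cell number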
[17] = read-out: Monokine induced gamma interferon (MIG), CXCL9 (gene 4283); assay: BSK_CASM3C_MIG: BioMAP Diversity Plus: CASM3C Assay for Monokine induced gamma interferon (MIG) Biomarker Activity (AID 2283048); details: primary human coronary artery smooth muscle cells; actives raise or lower the signal
[18] = read-out: serum amyloid A (SAA), SAA1 (gene 6288); assay: BSK_CASM3C_SAA: BioMAP Diversity Plus: CASM3C Assay for serum amyloid A (SAA) Biomarker Activity (AID 2283049); details: primary human coronary artery smooth muscle cells; actives raise or lower the signal;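 note: SAA protein level quantified by ELISA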
[19] = BSK_CASM3C_SRB: Viability Assessment in the BioMAP Diversity Plus: CASM3C Assay (AID 2283050); details: primary human coronary artery smooth muscle cells
[20] = read-out: urokinase plasminogen activator (uPA), PLAU (gene 5328); assay: BSK_BE3C_uPA: BioMAP Diversity Plus: BE3C Assay for urokinase plasminogen activator (uPA) Biomarker Activity (AID 2283038); details: primary human bronchial epithelial cells; actives raise or lower the signal
Summary of the method: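 Human primary bronchial epithelial cells were exposed to chemical for 24 h, then uPA levels were measured by ELISA. Responses were fitted bidirectionally against DMSO as negative control and baseline. Parallel SRB staining of total protein gauged overt cytotoxicity.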

Measured: AC50

COc1cc(C(=O)NC2CCN(C)CC2)ccc1Nc1ncc2c(n1)N(C1CCCC1)CC(F)(F)C(=O)N2C
active: [2] 21.9 µM | [3] 7.23 µM | [4] 35.5 µM | [5] 31.8 µM | [6] 18.5 µM | [7] 18.6 µM | [8] 5.34 µM | [9] 8.51 µM | [10] 10.6 µM | [11] 19.2 µM | [12] 9.13 µM | [13] 18.6 µM | [14] 6.15 µM | [15] 25.1 µM | [16] 1.67 µM | [17] 20.8 µM | [18] 31.9 µM | [19] 27.5 µM
inactive: [1]

Clc1ccccc1C(c1ccccc1)(c1ccccc1)n1ccnc1
inactive: [1]
active: [2] 8.22 µM | [3] 33.5 µM | [4] 10.7 µM | [5] 9.5 µM | [6] 6.45 µM | [7] 7.59 µM | [20] 9.81 µM | [8] 9.68 µM | [9] 31.9 µM | [10] 5.41 µM | [11] 36.6 µM | [12] 28 µM | [13] 32.6 µM | [14] 36.9 µM | [15] 34.4 µM | [16] 22.5 µM | [17] 39.2 µM | [18] 27.1 µM | [19] 29.1 µM

CC/C(=C(/CC)c1ccc(O)cc1)c1ccc(O)cc1
inactive: [1] | [9] | [12] | [13] | [17]
active: [2] 23.4 µM | [3] 28.9 µM | [4] 17.1 µM | [5] 33 µM | [6] 6.47 µM | [7] 20 µM | [8] 31.3 µM | [10] 14.3 µM | [11] 1.17 µM | [14] 8.57 µM | [15] 0.345 µM | [16] 20 µM | [18] 33.7 µM | [19] 29.9 µM

CCCCCCCCOc1ccc(C(=O)c2ccccc2)c(O)c1
inactive: all assays above

CC(C)(c1cc(Br)c(O)c(Br)c1)c1cc(Br)c(O)c(Br)c1
active: [2] 7.25 µM | [3] 29.6 µM | [4] 6.45 µM | [5] 9.16 µM | [6] 5.15 µM | [7] 4.89 µM | [8] 9.25 µM | [10] 3.37 µM | [12] 33.1 µM | [13] 19.1 µM | [15] 30.1 µM | [16] 32 µM | [18] 31.9 µM
inactive: [1] | [9] | [11] | [14] | [17] | [19]
